Screening results from PubChem BioAssay.
Hits are enriched below; roughly 1.9% of the tested compounds scored in any of these assays.
S1P3 antagonist – antagonists of human S1P3 receptor | Q99500 | CHO S1P3 NFAT-BLA reporter, FRET fluorescence, antagonist mode | inhibition, % at 4.98 µM | 0.27% of 170,000 active | AID 485;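 active means inhibition above the plate cutoff, the mean inhibition of test wells on that plate plus 3 SD, cut at about 28% in these data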;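 further: cells challenged with S1P at its EC80 of 0.8 µM; blue over green emission ratio from cleaved BLA substrate after 4 h stimulation; 0% = S1P-stimulated wells and 100% = unstimulated DMSO-only wells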
EP2 mod – modulates human prostaglandin E2 receptor EP2 signaling. induction, % at 25 µM. EP2-expressing cells, cAMP HTRF FRET, PGE2 co-stimulation. P43116. 0.83% of 260,000 active. AID 940;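 active means compounds whose cAMP rise, as percent of the full-agonist control response, exceeds 60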;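 further: rat C6 glioma line stably carrying human EP2 under a CMV promoter; the protocol text gives 20 µM as final concentration; 100% = response of wells given 1 µM PGE2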
Target sequence (P43116 whole entry, looked up): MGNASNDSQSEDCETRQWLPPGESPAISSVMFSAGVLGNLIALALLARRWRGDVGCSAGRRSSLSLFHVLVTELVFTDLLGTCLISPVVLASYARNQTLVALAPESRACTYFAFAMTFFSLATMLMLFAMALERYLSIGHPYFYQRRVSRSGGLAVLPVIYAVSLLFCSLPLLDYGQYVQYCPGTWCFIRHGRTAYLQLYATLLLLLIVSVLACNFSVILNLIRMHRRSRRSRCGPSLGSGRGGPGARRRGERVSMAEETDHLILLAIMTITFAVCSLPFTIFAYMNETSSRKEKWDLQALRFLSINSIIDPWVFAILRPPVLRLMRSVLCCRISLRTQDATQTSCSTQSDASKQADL
EP2 antag – EP2 receptor (human) inhibition | inhibition, % at 25 µM | 0.52% of 260,000 active | AID 1422 | C6 glioma cells expressing human EP2, cAMP TR-FRET; cells stimulated with saturating PGE2;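 active means percent inhibition above 40 after rounding to a whole number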;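 further: rat C6 glioma host cells with rolipram phosphodiesterase inhibitor present; the protocol text gives 20 µM as final concentration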
Pf gamet viab – kills late stage P. falciparum gametocytes. P. falciparum stage V gametocytes, ATP luminescence, 24 h. AID 743093. inhibition, % at 10.9 µM. 0.065% of 150,000 active;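 active means inhibition above the mean plus 3 SD of compounds within the control limits, set per campaign, cut at about 38% in these data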;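 further: 0% = DMSO wells and 100% = medium only without gametocytes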
S1P4 antag – antagonists of human S1P4 receptor; inhibition, % at 4.98 µM; AID 1510; 0.26% of 220,000 active; O95977; S1P4-expressing cells, antagonist mode, reporter read-out; in the data active means inhibition above about 29%;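 further: 0% = wells stimulated with agonist and 100% = vehicle wells without agonist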
S1P4 agonist – agonists of human S1P4 receptor | O95977 | activation, % at 4.98 µM | 0.35% of 220,000 active | S1P4-expressing cell line, agonist reporter assay; in the data active means activation above about 11%;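 further: 0% = DMSO vehicle and 100% = reference agonist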
The depositor's hits bear a star; / = no result given; ! = not active in a repeat.

SMILES	S1P3 antagonist	EP2 mod	EP2 antag	Pf gamet viab	S1P4 antag	S1P4 agonist
CCOC(=O)c1c(-c2ccccc2)csc1NC(=O)COC	/	80*	7	/	/	/
CC1C(c2ccc(F)cc2)=NOC1C(=O)NCc1cc(C2CC2)n[nH]1 (stereo not drawn)	/	-18	9	/	/	/
Oc1ccc(Cl)cc1Cc1cc(Cl)cc(Cc2cc(Cl)ccc2O)c1O	/	7	58*	/	/	/
CC1(C)CC(=O)C2=C(C1)OC1=C(C(=O)CC(C)(C)C1)C2c1ccc(O)cc1O	-20	-39	98*	/	6	1
CCOc1ccc(S(=O)(=O)N2CCN(S(=O)(=O)c3ccc(OCC)cc3)C(C)C2)cc1 (stereo not drawn)	71*	24	7	0	-2	-1
Cc1ccccc1C1(O)CCN(CC(O)c2ccc(Cl)cc2)CC1 (stereo not drawn)	/	-74	11	/	/	/
Cc1nnsc1C(=O)N1C2CCC1CC(c1ccc(F)cc1)C2 (stereo not drawn)	/	-43	/	/	/	/
O=C(O)c1cc2cc(Cl)ccc2[nH]1	/	26	10	/	/	/
CC[n+]1c(C)sc2cc(I)ccc21	/	-13	5	/	/	/
O=C(Nc1nnc(-c2ccccc2Cl)o1)c1nc2ccccc2s1	/	-61	91*	/	-15	4
O=S1(=O)CC2NC(=S)N(c3cccc(Br)c3)C2C1 (stereo not drawn)	10	70*	6	-1	26	0
O=C(Nc1ccccc1Cl)c1ccccc1Cc1ccccc1	13	64*	0	13	-13	-2
CCc1c(-c2ccccc2)nc(N)c(C#N)c1-c1ccc2c(c1)OCO2	/	6	17	/	/	/
COc1ccc2nc(-c3ccncc3)cc(C(=O)O)c2c1	/	-5	7	/	/	/
O=C1c2ccccc2C(=O)c2c(NC3CCCCC3)ccc(Nc3ccc(S(=O)(=O)O)cc3)c21	/	-15	71*	/	/	/
Cc1nn(CC(=O)N2CCC(Cc3ccccc3)CC2)c(=O)c2cc3sccc3n12	/	-36	/	/	/	/
CCC(=O)NC(=S)Nc1cc(C(=O)O)ccc1OC	-18	13	4	-20	-5	0
O=c1oc2ccccc2c2c1nnn2C1CCN(Cc2ccccc2)CC1	/	-91	74*	/	/	/
Cc1ccc(C)c(-c2csc(N)c2C(=O)OC(C)C)c1	/	63*	16	13	-20	-2
CCOC(=O)n1c(=O)n(Cc2cccc(C)c2)c2ccccc21	-14	64*	7	/	-12	0
COc1ccc(OC)c(NC(=O)CN(c2ccc(C(C)C)cc2)S(=O)(=O)c2c(C)noc2C)c1	54*	23	12	/	-4	-6
CCN=C1S/C(=C\c2cc(OCC)c(O)cc2Br)C(=O)N1CC	1	49	11	-14	-23	1
CCn1c(COc2ccc(Br)cc2)nnc1SCC(=O)NC1CCCCC1	/	45	7	/	/	/
Cc1cccc(Nc2nc(N)c([N+](=O)[O-])c(NCc3ccccc3)n2)c1	7	76*	11	-3	-4	0
COc1ccc(NC(=O)Cc2ccc(Cl)c(Cl)c2)cn1	2	-12	7	-5	-14	2
SMILES	S1P3 antagonist	EP2 mod	EP2 antag	Pf gamet viab	S1P4 antag	S1P4 agonist
Cc1ccc(/C=C/C(=O)Nc2nc3ccccc3[nH]2)cc1	-11	-4	8	6	-21	3
Nc1nc(Nc2ccccc2)nc(NCc2ccccc2)c1[N+](=O)[O-]	-10	38	5	5	-25	0
CCOC(=O)N1CCN(S(=O)(=O)/C=C/c2ccccc2)CC1	13	8	9	4	-5	2
Cc1ccc(NC(=O)CSc2nnc3c(C)cc4ccc(C)cc4n23)c(C)c1	/	27	8	/	/	/
Cc1ncc(CN(Cc2ccc(F)cc2)C2CC(C)(C)NC(C)(C)C2)n1C	/	-50	7	/	/	/
COc1ccc(OCCOc2ccc(C)nc2[N+](=O)[O-])cc1	-18	6	10	/	-1	0
CC(C)[C@@H]1OC(=O)C=CC=CC=CC=CC=CC[C@@H](O)[C@H](C)[C@@H](O)C[C@H](O)C[C@H](O)C[C@H](O)C[C@H](O)C[C@H](O)C[C@H](O)C=C[C@@H]1C	/	-6	49*	/	/	/
C[C@]12CC[C@H](O)C[C@@H]1CC[C@H]1[C@H]2CC[C@]2(C)[C@@H]1CC[C@H]2c1cc(C(F)(F)F)n[nH]1	/	-19	55*	/	/	/
COc1ccc2c(Cc3c4ccccc4cc4ccccc34)cncc2c1O	/	28	40*	/	/	/
COc1cccc(C2NC(=S)NC(C)=C2C(=O)Nc2cccc(Cl)c2C)c1OC (stereo not drawn)	/	-28	5	/	/	/
O=C(O)c1cc(-c2ccc(-c3ccccc3)cc2)nc2cc3ccccc3cc12	/	-52	46*	/	/	/
COc1ccc(Cl)cc1N(CC(=O)NCc1ccncc1)S(=O)(=O)c1ccccc1	/	0	7	/	/	/
COc1ccc(/C=N/NC(=O)CCc2n[nH]c(=O)[nH]c2=O)cc1OC	-9	25	7	3	-17	3
O[N+]1=CC=CCC1=S.On1ccccc1=S.[Zn]	/	-38	118*	/	/	/
NNc1nncc(-c2ccccc2)n1	/	-17	9	/	/	/
C=CCn1c(Cc2ccccc2)n[nH]c1=S	-39	9	13	12	-15	0
O=C(NC1CCCC1)C(c1ccccc1Cl)N(Cc1ccco1)C(=O)Cc1cccs1 (stereo not drawn)	/	64*	15	/	/	/
COC(=O)CN1N=C(c2ccc(OC)cc2)Cn2c(cc3sccc32)C1=O	/	-57	/	/	/	/
CN(CC(=O)NCCC1=CCCCC1)S(=O)(=O)c1ccc2c(c1)c(=O)n(C)c(=O)n2C	74*	8	14	/	1	-1
CCOC(=O)c1cc2c(ccn2C)n1Cc1ccccc1C	-37	62*	4	/	-2	1
CCC1(C(O)(C#CCN2CCCCCC2)c2ccccc2)CCCC1 (stereo not drawn)	/	-81	8	/	/	/
CCOC(=O)c1nn(-c2ccc(F)cc2)c2nc(-c3ccccc3)c(C#N)c(=O)n12	-11	65*	9	/	-12	-1
CC(=O)Nc1ccc2c(c1)C(=Nc1ccc(C(=O)O)cc1)c1ccccc1-2	/	-7	59*	/	/	/
COc1ccc(CN2CCc3c(nc(N4CCCCC4C)[nH]c3=O)C2)cc1OC (stereo not drawn)	/	-33	0	/	/	/
Cc1ccc(C)n1-n1c(C)nc2sc(-c3ccccc3)cc2c1=O	55*	6	19	/	8	-3
SMILES	S1P3 antagonist	EP2 mod	EP2 antag	Pf gamet viab	S1P4 antag	S1P4 agonist
Cc1sc2nc(C)n(C3CCN(C(=O)CCN4CCCC4=O)CC3)c(=O)c2c1C	/	2	10	/	/	/
COc1ccccc1C1(O)CCN(Cc2cccc(Oc3ncccn3)c2)CC1	/	-31	9	/	/	/
Nc1ncnc2c1C1(CCCCC1)Cc1ccccc1-2	-2	80*!	9	6	8	0
Cn1cc(Br)c(C(=O)Nc2sc3c(c2C(N)=O)CCC3)n1	/	-26	40*	-5	-2	-3
COC(=O)c1ccc(CCc2cc(O)ccc2O)cc1	/	-5	47*	/	/	/
Cc1nc2cc(C)c(C)cc2s1	-6	18	6	5	-16	1
Cc1ccc(C(=O)c2cc([N+](=O)[O-])ccc2N2CCCCC2)c(C)c1	20	63*	6	/	23	-3
